Test [1] deals with T1, Serine/threonine-protein kinase TBK1 (Homo sapiens) (UniProt Q9UHD2).
T1 sequence (whole entry): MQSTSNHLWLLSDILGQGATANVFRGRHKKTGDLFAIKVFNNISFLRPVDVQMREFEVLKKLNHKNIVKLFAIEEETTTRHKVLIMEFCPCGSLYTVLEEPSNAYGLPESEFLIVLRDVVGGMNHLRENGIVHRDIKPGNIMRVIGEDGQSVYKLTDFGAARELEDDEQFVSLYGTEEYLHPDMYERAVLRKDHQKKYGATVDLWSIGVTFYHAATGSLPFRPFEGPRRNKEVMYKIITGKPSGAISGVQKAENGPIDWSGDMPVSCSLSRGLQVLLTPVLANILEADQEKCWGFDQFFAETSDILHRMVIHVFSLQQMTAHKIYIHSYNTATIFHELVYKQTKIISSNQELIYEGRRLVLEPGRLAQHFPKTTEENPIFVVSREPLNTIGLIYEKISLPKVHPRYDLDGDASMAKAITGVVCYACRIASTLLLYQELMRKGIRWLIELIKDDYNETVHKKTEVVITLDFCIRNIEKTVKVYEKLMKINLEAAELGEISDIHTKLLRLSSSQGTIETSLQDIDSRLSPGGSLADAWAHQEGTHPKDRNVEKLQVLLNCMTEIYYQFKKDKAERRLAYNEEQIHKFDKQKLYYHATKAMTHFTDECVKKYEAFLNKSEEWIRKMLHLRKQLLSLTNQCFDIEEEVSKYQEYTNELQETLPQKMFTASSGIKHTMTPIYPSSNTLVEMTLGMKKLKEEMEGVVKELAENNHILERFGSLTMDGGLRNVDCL
Particulars: at 1 µM.

Test [2] deals with T2, Testis-specific serine/threonine-protein kinase 1 (Homo sapiens) (UniProt Q9BXA7).
T2 sequence (whole entry): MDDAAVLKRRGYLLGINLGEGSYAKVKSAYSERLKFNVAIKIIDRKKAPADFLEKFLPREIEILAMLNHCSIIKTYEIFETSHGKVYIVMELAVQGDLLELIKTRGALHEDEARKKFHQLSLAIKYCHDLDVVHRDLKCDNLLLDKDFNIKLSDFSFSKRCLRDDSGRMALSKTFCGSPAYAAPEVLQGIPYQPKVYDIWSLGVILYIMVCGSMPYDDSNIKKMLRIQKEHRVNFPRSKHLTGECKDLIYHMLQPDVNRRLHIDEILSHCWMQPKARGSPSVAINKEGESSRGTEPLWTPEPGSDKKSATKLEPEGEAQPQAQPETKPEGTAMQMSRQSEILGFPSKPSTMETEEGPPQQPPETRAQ
Particulars: at 0.1 µM.

Test [3] concerns the target T2, Testis-specific serine/threonine-protein kinase 1 (Homo sapiens). Particulars: at 1 µM.
Test [4] has as its target T3, Testis-specific serine/threonine-protein kinase 2 (Homo sapiens) (UniProt Q96PF2).
T3 sequence (whole entry): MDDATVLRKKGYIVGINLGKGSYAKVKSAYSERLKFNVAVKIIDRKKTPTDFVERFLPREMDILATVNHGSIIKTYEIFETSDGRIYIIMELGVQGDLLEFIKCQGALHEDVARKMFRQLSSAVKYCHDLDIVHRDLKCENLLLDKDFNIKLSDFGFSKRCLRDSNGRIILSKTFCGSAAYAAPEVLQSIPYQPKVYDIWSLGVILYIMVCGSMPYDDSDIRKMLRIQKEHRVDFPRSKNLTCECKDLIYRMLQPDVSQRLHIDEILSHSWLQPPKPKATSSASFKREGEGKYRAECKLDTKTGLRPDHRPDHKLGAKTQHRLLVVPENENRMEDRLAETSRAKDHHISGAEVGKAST
Particulars: at 0.1 µM.

The target of test [5] is T3, Testis-specific serine/threonine-protein kinase 2 (Homo sapiens). Particulars: at 1 µM.
Test [6] deals with Casein kinase I isoform alpha (Homo sapiens) (UniProt P48729). Particulars: at 0.1 µM.
Test [7] has the same target. Particulars: at 1 µM.
Test [8] concerns the target Casein kinase I isoform gamma-1 (Homo sapiens) (UniProt Q9HCP0). Particulars: at 0.1 µM.
Test [9] shares this target. Particulars: at 1 µM.
Test [10] deals with Casein kinase I isoform gamma-2 (Homo sapiens) (UniProt P78368). Particulars: at 0.1 µM.
Test [11] has the same target. Particulars: at 1 µM.
In test [12] the target is Casein kinase I isoform gamma-3 (Homo sapiens) (UniProt Q9Y6M4). Particulars: at 0.1 µM.
Test [13] has the same target. Particulars: at 1 µM.
For test [14], the target named is Cyclin-dependent kinase 1 (Homo sapiens) (UniProt P06493). Particulars: at 0.1 µM.
The target of test [15] is Cyclin-dependent kinase 2 (Homo sapiens) (UniProt P24941). Particulars: at 0.1 µM.
For test [16] the target is unchanged. Particulars: at 1 µM.
Test [17] has the same target. Particulars: at 0.1 µM. This is another data set of the same source.
Test [18] has the same target. Particulars: at 1 µM. This is another data set of the same source.
Test [19] concerns the target CDK3/Cyclin E (Homo sapiens) (UniProt P24864+Q00526). Particulars: at 0.1 µM.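 Also: reported percentages are mean inhibition values.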
Test [20] concerns the target Cyclin-dependent kinase 1 (Homo sapiens) (UniProt P06493). Particulars: at 1 µM.

Usually inhibition stands for the relative decrease from the control value, in per cent.

Chain of Cyclin-dependent kinase 1 (Homo sapiens) (P06493 whole entry, looked up): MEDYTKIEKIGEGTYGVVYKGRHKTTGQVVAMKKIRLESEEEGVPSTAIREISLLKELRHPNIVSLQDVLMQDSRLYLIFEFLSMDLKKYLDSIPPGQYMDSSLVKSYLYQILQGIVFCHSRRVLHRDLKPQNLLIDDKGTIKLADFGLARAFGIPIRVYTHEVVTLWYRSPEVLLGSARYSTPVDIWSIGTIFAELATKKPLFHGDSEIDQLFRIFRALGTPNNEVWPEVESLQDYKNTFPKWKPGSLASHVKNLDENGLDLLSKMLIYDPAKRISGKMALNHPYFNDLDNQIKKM
Chain of Casein kinase I isoform alpha (Homo sapiens) (P48729 2-337 limits assumed): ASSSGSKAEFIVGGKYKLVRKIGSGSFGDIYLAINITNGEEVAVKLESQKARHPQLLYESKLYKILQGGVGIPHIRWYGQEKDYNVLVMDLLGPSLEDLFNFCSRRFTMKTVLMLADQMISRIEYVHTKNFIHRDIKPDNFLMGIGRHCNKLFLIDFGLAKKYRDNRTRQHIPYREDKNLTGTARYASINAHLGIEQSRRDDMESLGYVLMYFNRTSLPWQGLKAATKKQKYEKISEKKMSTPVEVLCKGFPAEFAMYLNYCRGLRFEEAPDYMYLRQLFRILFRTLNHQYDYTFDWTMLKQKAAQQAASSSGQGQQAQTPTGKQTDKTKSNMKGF
Chain of Casein kinase I isoform gamma-3 (Homo sapiens) (Q9Y6M4 whole entry, looked up, canonical isoform): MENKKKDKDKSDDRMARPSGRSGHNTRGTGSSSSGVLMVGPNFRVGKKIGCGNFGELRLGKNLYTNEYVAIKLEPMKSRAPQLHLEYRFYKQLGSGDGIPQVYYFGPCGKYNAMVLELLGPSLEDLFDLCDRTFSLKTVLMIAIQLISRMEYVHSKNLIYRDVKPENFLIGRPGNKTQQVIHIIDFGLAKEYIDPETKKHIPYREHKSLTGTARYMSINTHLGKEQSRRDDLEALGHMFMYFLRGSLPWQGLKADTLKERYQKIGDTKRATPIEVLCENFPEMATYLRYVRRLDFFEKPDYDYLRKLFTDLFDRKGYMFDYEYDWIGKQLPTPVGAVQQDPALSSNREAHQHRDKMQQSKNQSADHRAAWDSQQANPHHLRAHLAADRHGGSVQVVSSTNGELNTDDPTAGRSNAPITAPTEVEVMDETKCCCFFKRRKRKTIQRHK
Chain of Casein kinase I isoform gamma-1 (Homo sapiens) (Q9HCP0 whole entry, looked up, canonical isoform): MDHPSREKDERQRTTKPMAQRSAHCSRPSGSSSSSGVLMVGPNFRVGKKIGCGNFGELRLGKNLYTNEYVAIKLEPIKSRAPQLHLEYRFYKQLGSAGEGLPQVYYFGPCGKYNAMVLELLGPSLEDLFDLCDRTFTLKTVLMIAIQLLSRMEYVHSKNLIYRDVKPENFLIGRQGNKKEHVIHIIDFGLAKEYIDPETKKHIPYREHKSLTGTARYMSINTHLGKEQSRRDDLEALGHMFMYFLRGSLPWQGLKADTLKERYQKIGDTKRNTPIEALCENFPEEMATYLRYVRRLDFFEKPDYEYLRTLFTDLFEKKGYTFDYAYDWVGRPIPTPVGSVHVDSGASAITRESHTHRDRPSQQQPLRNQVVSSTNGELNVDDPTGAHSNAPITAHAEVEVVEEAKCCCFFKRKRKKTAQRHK
Chain of Casein kinase I isoform gamma-2 (Homo sapiens) (P78368 whole entry, looked up, canonical isoform): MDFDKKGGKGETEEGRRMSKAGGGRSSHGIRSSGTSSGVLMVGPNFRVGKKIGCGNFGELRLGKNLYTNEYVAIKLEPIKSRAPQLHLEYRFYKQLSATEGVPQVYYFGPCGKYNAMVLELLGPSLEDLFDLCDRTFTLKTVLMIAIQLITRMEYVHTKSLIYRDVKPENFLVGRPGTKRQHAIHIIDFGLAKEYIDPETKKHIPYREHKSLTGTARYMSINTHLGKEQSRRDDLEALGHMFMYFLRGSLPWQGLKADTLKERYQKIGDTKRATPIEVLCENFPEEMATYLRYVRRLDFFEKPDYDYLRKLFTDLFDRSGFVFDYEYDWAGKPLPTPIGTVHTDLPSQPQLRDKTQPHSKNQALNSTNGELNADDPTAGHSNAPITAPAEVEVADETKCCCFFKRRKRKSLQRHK
Chain of CDK3/Cyclin E (Homo sapiens) (P24864 whole entry, looked up): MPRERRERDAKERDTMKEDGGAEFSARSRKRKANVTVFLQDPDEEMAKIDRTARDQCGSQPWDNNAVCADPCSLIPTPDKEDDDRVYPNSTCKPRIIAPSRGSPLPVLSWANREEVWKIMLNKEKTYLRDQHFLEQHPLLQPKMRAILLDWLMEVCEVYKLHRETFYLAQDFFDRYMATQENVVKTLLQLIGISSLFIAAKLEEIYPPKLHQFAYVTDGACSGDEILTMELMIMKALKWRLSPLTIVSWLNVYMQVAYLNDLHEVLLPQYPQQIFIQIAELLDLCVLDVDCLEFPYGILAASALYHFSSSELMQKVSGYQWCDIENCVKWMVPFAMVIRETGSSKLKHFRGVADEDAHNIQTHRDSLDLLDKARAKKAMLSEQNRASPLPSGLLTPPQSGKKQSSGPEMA
Chain of CDK3/Cyclin E (Homo sapiens) (Q00526 whole entry, looked up): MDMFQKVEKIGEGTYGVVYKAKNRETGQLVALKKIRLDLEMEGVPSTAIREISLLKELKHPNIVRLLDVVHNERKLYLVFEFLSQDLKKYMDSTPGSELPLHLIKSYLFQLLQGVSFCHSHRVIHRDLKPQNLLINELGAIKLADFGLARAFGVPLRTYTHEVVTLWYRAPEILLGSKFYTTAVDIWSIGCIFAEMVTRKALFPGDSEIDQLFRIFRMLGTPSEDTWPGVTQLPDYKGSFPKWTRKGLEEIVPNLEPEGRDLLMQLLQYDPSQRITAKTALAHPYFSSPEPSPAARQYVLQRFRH

On to `Nc1nc(-c2ccc3c(c2)C(=Cc2cc(Br)c(O)c(Br)c2)C(=O)N3)cs1`, for which the inhibition in test [1] is 0.36%; in test [2] it was -0.52%; in test [3] it was -0.1%; in test [4], -1.49%; in test [5], 0.36%; in [6], -0.89%. The inhibition in test [7] was -1.31%; in [8], -1.34%; in test [9] it was -1.14%; in [10] it was -1.3%; in test [11] it was -0.74%; in test [12], -2.56%. Further, the inhibition in test [13] is 0.95%; in test [14], 0.71%; in test [15] it was 1.38%; in test [16], -0.83%; in [17] it was -0.42%; in test [18], 2.91%. The inhibition in [19] stood at 0.55%.
With `O=C1NC(=O)C(c2ccc(Cl)cc2)=C1Nc1ccc(Cl)c(C(=O)O)c1`, the inhibition in test [1] is 0.78%; in [2] it was -1.77%; in [3] it was -3.14%; in test [4] it was -1.44%; in test [5], -2.14%; in test [6] it was 0.85%. For the same compound, the inhibition in [7] was -1.03%; in [8] it was -1.57%; in test [9], -2.04%; in [10], -1.56%; in test [11], -1.57%; in [12], -0.68%. The inhibition in test [13] was -1.39%; in test [14], 0.08%; in test [20] it was 1.14%; in test [15], -1.04%; in test [16], -8.99%; in [17], -0.37%. For the same compound, the inhibition in test [18] was 0.53%; in [19], -0.7%.
For the compound `CCCN1CCC=C(c2ccc(Nc3nc(Nc4ccccc4C(N)=O)c4cc[nH]c4n3)c(C)c2)C1`, the inhibition in test [1] came to 9.03%; in test [2], 29.9%; in [3], 76.7%; in test [4], 7.28%; in test [5], 37.6%; in [6], 8.97%. Besides, the inhibition in test [7] worked out at 47.6%; in test [8], 22.5%; in test [9] it was 59.8%; in test [10] it was 31.1%; in test [12], 36.1%; in test [13] it was 69.3%. The inhibition in [14] was 2.18%; in test [20], 7.53%; in test [15], 5.19%; in [16] it was 22.5%; in test [17] it was 3.79%; in test [18] it was 28.3%. The inhibition in test [19] was -2.97%.
Regarding `Cc1cc(O)cc(C)c1/C=C/c1cncc(-c2nn[nH]n2)c1`, the inhibition in test [1] is 5.41%; in [2], 2.79%; in test [3], 2.61%; in test [4], 1.18%; in test [5], 0.73%; in test [6], 7.75%. Further, the inhibition is 10.6% in [7]; 1.82% in [8]; 3.8% in test [9]; 0.59% in test [10]; 3.73% in test [11]; -0.15% in test [12]. The inhibition in [13] is 1.13%; in test [14] it was -2.89%; in [20], -3.31%; in test [15], -1.42%; in test [16], 2.36%; in test [17], 0.42%. In addition, the values for the inhibition in test [18] and in [19] were 0.7% and 2.82%, respectively.
Turning to `CN(C)c1cc2c(Nc3ccc4nc(Cc5ccccc5)[nH]c4c3)ncnc2cn1`, the inhibition was found to be 4.24% in [1]; 5.14% in [2]; 5.29% in [3]; 4.42% in test [4]; 3.59% in test [5]; 3.65% in test [6]. For the same compound, the inhibition in [7] worked out at 6.31%; in [8], 4.21%; in test [9], 5.5%; in test [10] it was 3.69%; in test [11] it was 5.2%; in test [12] it was 3.73%. Besides, the inhibition in test [13] is 4.56%; in test [14], -0.43%; in test [20], 1.6%; in [15], 2.83%; in [16], 6.58%; in test [17], 4.49%. The inhibition in test [18] amounted to 5.71%; in test [19] it was 3.16%.
As to `COc1ccc(-c2nn3ncccc3c2-c2ccnc(Nc3ccc(Cl)c(C(F)(F)F)c3)n2)cc1`, the inhibition in test [1] was 2.16%; in [2] it was 2.65%; in [3] it was 4.89%; in test [4], 2.27%; in test [5], 5.15%; in test [6], -4.74%. For the same compound, the inhibition in [7] came to 0.96%; in test [8], 1.89%; in test [9] it was 2.18%; in test [10] it was 1.23%; in test [11] it was 1.48%; in test [12], 2.03%. In addition, the inhibition in test [13] is 0.7%; in [14], 0.45%; in test [20], 0.2%; in test [15], 1.46%; in [16], -2.2%; in test [17], 1.44%. Further, the inhibition in [18] turned out to be 1.76%; in [19], 1.87%.
As for `COc1cc2ncn(-c3cc(O[C@H](C)c4ccccc4Cl)c(C(N)=O)s3)c2cc1OC`, the inhibition in test [1] amounted to 6.39%; in test [2] it was 4.46%; in test [3] it was 8.45%; in test [4], 2.71%; in test [5] it was 4.44%; in test [6], 3%. Moreover, the inhibition in test [7] came out at 3.21%; in test [8] it was 3.26%; in test [9], 3.83%; in test [10], 2.55%; in test [11], 2.68%; in test [12] it was 2.15%. The inhibition in [13] turned out to be 3.1%; in [14], 0.89%; in [20] it was 6.45%; in test [19], 2.71%.

(Values after ChEMBL document CHEMBL1961873, “Compounds: GSK PKIS; Assays: Nanosyn kinase panel” (2012).)
